We go through 28 molecules from PubChem BioAssay.

For this assay, the target named is Albumin (Bos taurus) (UniProt P02769). The experiment in a line: bovine serum albumin binders on microarray, profiling panel, artefact control for SMM control protein annotation, biochemical, small-molecule microarray, Alexa647 label, 635/667 nm fluorescence (AID 1118).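 Further: score merges 667 nm emission intensity and signal-to-noise per printed compound spot.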 As to conditions: BSA-A647 binding, fluorescence 635 nm, higher = more signal.
Chain of Albumin (Bos taurus) (P02769 whole entry, looked up): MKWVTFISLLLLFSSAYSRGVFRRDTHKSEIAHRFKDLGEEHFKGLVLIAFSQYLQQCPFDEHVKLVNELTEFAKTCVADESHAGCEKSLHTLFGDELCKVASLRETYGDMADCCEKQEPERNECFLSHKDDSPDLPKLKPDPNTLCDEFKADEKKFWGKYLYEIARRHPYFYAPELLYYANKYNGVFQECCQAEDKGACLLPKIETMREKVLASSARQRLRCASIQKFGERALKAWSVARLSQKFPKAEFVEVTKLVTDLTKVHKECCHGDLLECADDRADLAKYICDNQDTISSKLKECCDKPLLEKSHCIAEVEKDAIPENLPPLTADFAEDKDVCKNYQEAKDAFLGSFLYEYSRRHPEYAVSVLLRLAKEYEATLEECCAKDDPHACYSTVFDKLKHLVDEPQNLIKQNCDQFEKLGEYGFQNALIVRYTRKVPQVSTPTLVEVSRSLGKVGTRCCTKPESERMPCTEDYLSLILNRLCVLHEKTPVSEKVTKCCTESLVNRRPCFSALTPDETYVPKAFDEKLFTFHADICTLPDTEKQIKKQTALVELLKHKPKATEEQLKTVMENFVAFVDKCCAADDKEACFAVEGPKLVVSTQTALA
`CN1C(=O)C2C=CC(C(O)C#Cc3ccccc3)N(Nc3ccccc3)C2C1=O` (stereo not drawn) gave a composite z-score of 1.03. In turn, `CN(C)c1ccc(C(O)C2C=CC3C(=O)N(c4ccccc4)C(=O)C3N2Nc2ccc([N+](=O)[O-])cc2)cc1` (stereo not drawn) returned a composite z-score of 0.653.

`CN(C)C(=O)[C@@]1(Cc2ccccc2CN=[N+]=[N-])N=C(c2ccc(OCCCO)cc2)O[C@H]1c1ccccc1CN=[N+]=[N-]`: the composite z-score came out at 0.936. On to `O=C1OCC=C[C@H]2OC34C=CCN(Cn5nnc6ccccc65)C(=O)[C@H]3N(CCCO)C(=O)[C@@H]4[C@@H]12` (stereo partly drawn), for which the composite z-score is -0.877. Consider `C[N+](C)(C)CCCCCCNC(=O)[C@H]1C[C@H]2C(=O)N[C@@H](Cc3ccccc3)C(=O)N2[C@H]1c1ccc(O)cc1`, for which the composite z-score is -0.459. The result for `COCCOC(=O)N1C(=O)[C@@]2(c3cc(C#CCCO)ccc31)[C@H](C(=O)Nc1nc3ccccc3s1)[C@H]1C(=O)O[C@H](c3ccccc3)[C@H](c3ccccc3)N1[C@@H]2c1ccccc1OCCO` reads 0.623; that for `COc1cc2c(cc1OC)CN(C(=O)[C@@H]1[C@H]3C(=O)O[C@H](c4ccccc4)[C@H](c4ccccc4)N3[C@H](c3ccc(OCCO)cc3)[C@@]13C(=O)Nc1ccc(C#CC4(O)CCCCCC4)cc13)CC2`, 0.872; that for `COc1cc(CO)cc(I)c1O[C@H]1C=C(C(=O)NCCO)C[C@@H](NCc2ccc(F)cc2)[C@@H]1O`, -1.03. Turning to `[N-]=[N+]=NCc1ccccc1C[C@@]1(C(=O)NCc2ccccc2)N=C(c2ccc(OCCCO)cc2)O[C@@H]1c1ccccc1N=[N+]=[N-]`, the composite z-score is 0.428. `O=C(CS)NCCCCCNC(=O)[C@@H]1C[C@@H]2C(=O)N3CCC[C@H]3C(=O)N2[C@@H]1c1cccc(OCCO)c1` gave a composite z-score of -0.105. `C=C(C)c1cc2c(c(CCCCCC)n1)[Si](C(C)C)(C(C)C)OC2` yielded a composite z-score of -0.923. As for `CCCCC(O)C1C=CC2C(=O)N(c3ccccc3)C(=O)C2N1Nc1ccc(C(C)C)cc1` (stereo not drawn), the figure is 0.898. The molecule `COCCOC(=O)N1C(=O)[C@@]2(c3cc(C#CC4=CCCCC4)ccc31)[C@H](c1ccc(OCCO)cc1)N1[C@H](c3ccccc3)[C@H](c3ccccc3)OC(=O)[C@H]1[C@@H]2C(=O)N1CCN(c2ncccn2)CC1` displayed a composite z-score of 0.737.

Molecule `C=C(COC)/C(=C/C[C@H](OC(C)=O)c1ccc(OCCO)cc1)c1cc(C(=O)OC)ccc1OC` registered a composite z-score of -0.115. `CC1CC/C=C\[C@H]2OC34C=CCN(c5ccc(Cl)cc5)C(=O)[C@H]3N(CCCCCO)C(=O)[C@]4(C)C2C(=O)O1` (stereo partly drawn) showed a composite z-score of -1.08. Turning to `CN1C(=O)C2C=CC(C(O)c3cccc(O)c3)N(Nc3ccccc3)C2C1=O` (stereo not drawn), the composite z-score came to 0.976.

On to `O=C1NC(=O)C2C1C=CC(C(O)c1c(F)cccc1Cl)N2Nc1ccc(Cl)cc1Cl` (stereo not drawn), for which the composite z-score was found to be 1.04. As for `COc1ccc([Si](C)(C)[C@@H]2[C@@H](CCO)O[C@]3(C(=O)N(Cc4ccc(N5CCCCC5=O)cc4)c4ccccc43)[C@H]2C)cc1`, the figure is 0.116.

As to `C=CCC(OC(C)=O)[C@@H]1[C@@H](N(Cc2cc3ccccc3o2)C(=O)c2ccc(C)cc2)c2cc(OCCCO)ccc2N1C(=O)Cc1ccc(OC)cc1` (stereo partly drawn), the composite z-score is -0.204. Turning to `CCOc1cc(C(O)C2C=CC3C(=O)N(C)C(=O)C3N2Nc2ccccc2)ccc1O` (stereo not drawn), the composite z-score worked out at 1.04. In turn, `O=C(CS)NCCCCCCNC(=O)[C@H]1C[C@H]2C(=O)N[C@@H](Cc3ccccc3)C(=O)N2[C@H]1c1ccc(O)cc1` had a composite z-score of -0.242. `CC(c1ccccc1)C(O)C1C=CC2C(=O)N(c3ccccc3)C(=O)C2N1Nc1ccc([N+](=O)[O-])cc1` (stereo not drawn) returned a composite z-score of 0.903.

For the molecule `COc1ccccc1CN1C(=O)c2ccccc2[C@@]2(Cc3ccccc3N(CC(F)(F)F)C2=O)[C@@H]1c1ccc(CO)cc1`, the composite z-score was -0.826. The molecule `COC(=O)C(CC#Cc1ccc2c(c1)[C@]1(C(=O)N2)[C@H](C(=O)N2CCN(c3ncccn3)CC2)[C@H]2C(=O)O[C@H](c3ccccc3)[C@H](c3ccccc3)N2[C@@H]1c1ccc(OCCO)cc1)C(=O)OC` gave a composite z-score of 0.535. `[N-]=[N+]=Nc1ccccc1[C@@H]1OC(c2ccc(OCCCO)cc2)=N[C@]1(Cc1ccccc1)C(=O)NCC(O)CO` (stereo partly drawn) gave a composite z-score of 0.937. Molecule `Cc1cc(C)c(C(O)C2C=CC3C(=O)NC(=O)C3N2Nc2ccc(Cl)cc2Cl)c(C)c1` (stereo not drawn) registered a composite z-score of 0.961. `COC(=O)c1c2oc(c1C(=O)OC)C(=O)N(Cc1ccccc1)Cc1cn(nn1)C[C@H](Cc1ccccc1)NC(=O)N[C@H](CO)CC2` returned a composite z-score of 0.784. In the case of `C=CCNC(=O)[C@H]1[C@@H]2C(=O)O[C@@H](c3ccccc3)[C@@H](c3ccccc3)N2[C@@H](c2ccc(O)cc2)[C@]12C(=O)N(C(=O)OCCOC)c1ccccc12`, the composite z-score came out at 0.299.
